Test results taken from the supplement of paper PMC6411743.
± gives the standard deviation of the averaged measurements. The full data set covers some 6,500 targets. This sample favours those with the largest changes.

Compound: Nc1ncnc2c1ncn2[C@@H]1O[C@H](COP(=O)(O)OP(=O)(O)OP(=O)(O)O)[C@@H](O)[C@H]1O [adenosine triphosphate]
Assay: NP40-soluble protein abundance relative to vehicle (solubility fold change) (ratio); higher = more soluble protein in presence of ATP
Procedure, shortened: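 Jurkat crude lysate (Dounce-homogenised) was treated with eight concentrations from 0.1 to 10 mM for 10 min at room temperature, then 3 min at 37 °C. It was solubilised with 0.8% NP40 and benzonase (60 min, 4 °C) and ultracentrifuged, and the supernatant was TMT-labelled for LC-MS/MS. Intensities were vsn-normalised, and the value is the fold change against the NP40-processed vehicle per replicate, from three independent experiments.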

Chain of UniProt Q8N183 (Q8N183 whole entry): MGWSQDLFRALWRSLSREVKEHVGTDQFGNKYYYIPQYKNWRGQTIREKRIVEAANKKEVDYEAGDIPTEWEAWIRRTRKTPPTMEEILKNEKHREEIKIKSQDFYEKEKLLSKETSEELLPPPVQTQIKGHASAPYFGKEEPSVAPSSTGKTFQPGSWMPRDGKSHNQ
Chain of UniProt Q13158 (Q13158 whole entry): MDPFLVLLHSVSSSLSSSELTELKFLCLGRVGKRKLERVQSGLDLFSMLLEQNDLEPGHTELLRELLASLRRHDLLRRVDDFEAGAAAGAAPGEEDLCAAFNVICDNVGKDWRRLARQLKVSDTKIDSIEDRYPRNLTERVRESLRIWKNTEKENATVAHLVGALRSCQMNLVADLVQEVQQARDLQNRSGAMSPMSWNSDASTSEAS
Chain of UniProt Q12986 (Q12986 whole entry): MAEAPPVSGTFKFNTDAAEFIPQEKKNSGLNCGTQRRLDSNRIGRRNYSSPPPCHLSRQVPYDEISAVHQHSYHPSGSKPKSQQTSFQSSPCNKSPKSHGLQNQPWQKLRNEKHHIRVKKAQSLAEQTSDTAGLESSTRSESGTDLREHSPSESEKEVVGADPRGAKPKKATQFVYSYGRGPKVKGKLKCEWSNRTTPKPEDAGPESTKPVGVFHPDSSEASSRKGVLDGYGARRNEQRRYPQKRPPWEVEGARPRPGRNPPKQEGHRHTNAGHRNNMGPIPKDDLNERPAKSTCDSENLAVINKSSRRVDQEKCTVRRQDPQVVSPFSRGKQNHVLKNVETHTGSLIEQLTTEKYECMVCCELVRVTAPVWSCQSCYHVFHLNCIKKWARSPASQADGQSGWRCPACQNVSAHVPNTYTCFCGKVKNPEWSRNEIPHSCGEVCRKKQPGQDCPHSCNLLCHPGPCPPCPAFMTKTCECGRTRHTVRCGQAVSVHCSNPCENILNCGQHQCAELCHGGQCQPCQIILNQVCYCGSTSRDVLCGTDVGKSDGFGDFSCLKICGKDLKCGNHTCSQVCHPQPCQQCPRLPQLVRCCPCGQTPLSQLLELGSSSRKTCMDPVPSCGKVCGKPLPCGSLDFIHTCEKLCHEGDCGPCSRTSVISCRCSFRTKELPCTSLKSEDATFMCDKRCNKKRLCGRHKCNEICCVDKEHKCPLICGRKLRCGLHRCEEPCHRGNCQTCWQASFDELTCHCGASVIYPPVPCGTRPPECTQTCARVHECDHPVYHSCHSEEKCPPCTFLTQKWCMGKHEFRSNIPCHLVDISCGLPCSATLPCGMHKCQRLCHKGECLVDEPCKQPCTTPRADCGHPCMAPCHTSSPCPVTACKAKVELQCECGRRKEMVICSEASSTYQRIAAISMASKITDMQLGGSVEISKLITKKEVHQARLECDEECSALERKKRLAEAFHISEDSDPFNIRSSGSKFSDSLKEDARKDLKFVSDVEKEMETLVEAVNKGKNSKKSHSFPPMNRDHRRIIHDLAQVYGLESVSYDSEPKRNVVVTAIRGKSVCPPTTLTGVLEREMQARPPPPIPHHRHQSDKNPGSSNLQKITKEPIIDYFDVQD
Chain of UniProt Q13057 (Q13057 whole entry): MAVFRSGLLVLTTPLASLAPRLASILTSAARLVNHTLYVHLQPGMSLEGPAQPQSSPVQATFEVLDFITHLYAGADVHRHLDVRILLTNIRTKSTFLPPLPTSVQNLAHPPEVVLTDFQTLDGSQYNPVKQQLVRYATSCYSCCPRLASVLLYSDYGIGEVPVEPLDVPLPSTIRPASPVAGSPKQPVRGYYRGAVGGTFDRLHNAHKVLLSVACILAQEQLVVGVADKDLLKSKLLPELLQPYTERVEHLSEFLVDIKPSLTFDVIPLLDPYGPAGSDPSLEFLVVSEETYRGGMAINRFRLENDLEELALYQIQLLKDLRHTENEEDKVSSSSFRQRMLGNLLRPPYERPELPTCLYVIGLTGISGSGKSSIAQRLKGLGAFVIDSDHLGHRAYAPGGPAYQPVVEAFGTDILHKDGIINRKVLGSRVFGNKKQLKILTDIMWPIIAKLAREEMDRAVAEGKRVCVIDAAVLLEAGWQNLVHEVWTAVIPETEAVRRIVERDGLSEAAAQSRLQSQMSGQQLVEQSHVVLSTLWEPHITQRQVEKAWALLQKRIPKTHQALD
Chain of UniProt Q13438 (Q13438 whole entry): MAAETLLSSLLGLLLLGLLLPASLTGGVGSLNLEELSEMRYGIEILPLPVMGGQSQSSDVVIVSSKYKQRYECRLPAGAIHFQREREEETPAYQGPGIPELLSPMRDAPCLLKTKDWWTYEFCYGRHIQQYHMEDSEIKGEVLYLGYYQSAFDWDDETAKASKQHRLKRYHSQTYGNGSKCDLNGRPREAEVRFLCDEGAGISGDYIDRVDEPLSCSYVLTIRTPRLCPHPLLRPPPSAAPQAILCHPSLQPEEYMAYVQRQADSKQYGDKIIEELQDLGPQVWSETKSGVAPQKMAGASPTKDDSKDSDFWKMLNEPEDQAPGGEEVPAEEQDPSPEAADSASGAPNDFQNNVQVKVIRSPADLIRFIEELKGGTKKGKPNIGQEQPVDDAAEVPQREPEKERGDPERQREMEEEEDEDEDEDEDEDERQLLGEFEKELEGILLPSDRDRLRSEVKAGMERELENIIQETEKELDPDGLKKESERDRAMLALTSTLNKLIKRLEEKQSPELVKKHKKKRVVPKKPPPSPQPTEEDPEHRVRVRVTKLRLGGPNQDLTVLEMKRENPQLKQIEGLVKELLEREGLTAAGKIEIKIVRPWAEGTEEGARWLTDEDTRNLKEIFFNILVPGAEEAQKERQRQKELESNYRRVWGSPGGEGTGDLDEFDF
Chain of UniProt Q13045 (Q13045 whole entry): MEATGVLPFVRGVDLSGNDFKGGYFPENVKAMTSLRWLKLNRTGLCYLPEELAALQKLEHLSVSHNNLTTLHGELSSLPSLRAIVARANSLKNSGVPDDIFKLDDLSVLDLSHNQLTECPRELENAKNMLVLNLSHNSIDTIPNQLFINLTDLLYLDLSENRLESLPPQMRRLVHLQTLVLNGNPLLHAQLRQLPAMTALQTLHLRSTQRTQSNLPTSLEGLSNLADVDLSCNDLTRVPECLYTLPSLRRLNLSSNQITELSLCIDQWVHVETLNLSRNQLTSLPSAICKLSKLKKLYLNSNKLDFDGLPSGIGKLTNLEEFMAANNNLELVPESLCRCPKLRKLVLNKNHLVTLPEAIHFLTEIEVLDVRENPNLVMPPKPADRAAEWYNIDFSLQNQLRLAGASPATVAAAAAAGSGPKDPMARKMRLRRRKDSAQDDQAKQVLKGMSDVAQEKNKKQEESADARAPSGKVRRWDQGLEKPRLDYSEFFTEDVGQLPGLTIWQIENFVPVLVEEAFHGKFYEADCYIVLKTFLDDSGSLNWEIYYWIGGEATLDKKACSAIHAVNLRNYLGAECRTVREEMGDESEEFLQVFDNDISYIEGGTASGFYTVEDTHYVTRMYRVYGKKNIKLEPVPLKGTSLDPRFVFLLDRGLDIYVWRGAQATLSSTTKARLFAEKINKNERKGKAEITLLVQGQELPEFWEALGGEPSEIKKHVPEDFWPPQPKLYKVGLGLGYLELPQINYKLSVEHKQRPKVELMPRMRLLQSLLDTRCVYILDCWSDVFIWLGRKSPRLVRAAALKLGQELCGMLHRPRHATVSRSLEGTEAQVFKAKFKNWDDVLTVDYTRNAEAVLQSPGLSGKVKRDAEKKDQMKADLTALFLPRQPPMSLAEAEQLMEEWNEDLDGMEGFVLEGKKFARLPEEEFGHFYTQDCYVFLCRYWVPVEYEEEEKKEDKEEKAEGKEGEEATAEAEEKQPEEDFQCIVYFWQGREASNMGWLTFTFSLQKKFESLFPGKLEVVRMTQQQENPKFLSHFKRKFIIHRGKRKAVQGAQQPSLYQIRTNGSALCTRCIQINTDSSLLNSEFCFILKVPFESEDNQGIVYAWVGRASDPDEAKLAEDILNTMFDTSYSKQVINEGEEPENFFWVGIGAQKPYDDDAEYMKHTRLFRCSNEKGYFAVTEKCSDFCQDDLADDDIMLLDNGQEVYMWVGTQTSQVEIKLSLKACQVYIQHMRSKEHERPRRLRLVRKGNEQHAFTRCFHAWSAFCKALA
Chain of UniProt Q8N137 (Q8N137 whole entry): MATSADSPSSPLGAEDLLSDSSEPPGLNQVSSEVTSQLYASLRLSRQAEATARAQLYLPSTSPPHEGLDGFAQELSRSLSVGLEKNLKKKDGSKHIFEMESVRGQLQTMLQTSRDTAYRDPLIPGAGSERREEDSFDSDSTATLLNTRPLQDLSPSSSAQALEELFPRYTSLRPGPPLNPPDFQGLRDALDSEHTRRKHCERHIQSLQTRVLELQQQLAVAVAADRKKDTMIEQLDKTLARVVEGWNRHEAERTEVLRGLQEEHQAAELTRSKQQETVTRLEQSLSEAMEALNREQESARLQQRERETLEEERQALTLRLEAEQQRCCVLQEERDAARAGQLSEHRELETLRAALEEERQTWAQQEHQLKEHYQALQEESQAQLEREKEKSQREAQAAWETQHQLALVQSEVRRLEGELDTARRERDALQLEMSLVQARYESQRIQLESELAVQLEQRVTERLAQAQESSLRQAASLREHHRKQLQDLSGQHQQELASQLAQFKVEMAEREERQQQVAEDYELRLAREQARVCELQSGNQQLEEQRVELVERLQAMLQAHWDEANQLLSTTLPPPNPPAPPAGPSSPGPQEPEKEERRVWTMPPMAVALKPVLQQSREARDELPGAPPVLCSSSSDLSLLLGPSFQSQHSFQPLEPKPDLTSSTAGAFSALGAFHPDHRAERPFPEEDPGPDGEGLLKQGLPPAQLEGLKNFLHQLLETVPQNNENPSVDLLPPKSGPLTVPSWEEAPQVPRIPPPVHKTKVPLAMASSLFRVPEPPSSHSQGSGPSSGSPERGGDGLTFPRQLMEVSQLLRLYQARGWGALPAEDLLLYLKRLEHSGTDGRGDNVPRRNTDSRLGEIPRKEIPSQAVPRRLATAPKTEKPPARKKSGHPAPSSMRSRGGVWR

Target	NP40-soluble protein abundance (concentration: 1mM)	NP40-soluble protein abundance (concentration: 2mM)	NP40-soluble protein abundance (concentration: 4mM)	NP40-soluble protein abundance (concentration: 6mM)	NP40-soluble protein abundance (concentration: 8mM)	NP40-soluble protein abundance (concentration: 10mM)
UniProt Q14643|Q14643-2|Q14643-5	1.05 ± 0.071	0.999 ± 0.065	1 ± 0.041	0.961 ± 0.07	1.02 ± 0.027	0.995 ± 0.045
SNIP1 (UniProt Q8TAD8)	1.18 ± 0.044	1.22 ± 0.055	1.44 ± 0.085	1.57 ± 0.098	1.67 ± 0.11	1.8 ± 0.1
UniProt Q13438|Q13438-7	0.953 ± 0.036	0.953 ± 0.049	0.94 ± 0.056	0.99 ± 0.069	0.939 ± 0.031	0.952 ± 0.045
UniProt Q6KCM7-2|Q6KCM7-3|Q6KCM7|Q6KCM7-4|Q6KCM7-5	0.871 ± 0.048	0.884 ± 0.061	0.831 ± 0.012	0.758 ± 0.085	0.868 ± 0.039	0.894 ± 0.026
LARP1 (UniProt Q6PKG0)	0.939 ± 0.062	0.988 ± 0.065	1.06 ± 0.059	1.2 ± 0.069	1.22 ± 0.043	1.33 ± 0.065
ZNF672 (UniProt Q499Z4)	0.994 ± 0.061	1.07 ± 0.0039	1 ± 0.089	0.93 ± 0.078	0.996 ± 0.047	0.995 ± 0.016
UniProt Q14677|Q14677-3	1.04 ± 0.042	1.05 ± 0.02	1.04 ± 0.028	1.11 ± 0.027	1.07 ± 0.033	1.09 ± 0.055
RABEP1 (UniProt Q15276)	0.942 ± 0.049	0.944 ± 0.032	0.928 ± 0.021	0.995 ± 0.054	0.895 ± 0.016	0.9135 ± 0.0042
MDC1 (UniProt Q14676)	1.45 ± 0.11	1.57 ± 0.11	1.74 ± 0.13	1.89 ± 0.18	1.88 ± 0.13	1.99 ± 0.15
UniProt Q8N137|Q8N137-2|Q8N137-3|Q8N137-4|Q8N137-5	0.92 ± 0.024	1.032 ± 0.006	1.15 ± 0.056	0.983 ± 0.054	0.945 ± 0.026	0.947 ± 0.2
UniProt Q86Y56	0.992 ± 0.076	0.985 ± 0.067	0.954 ± 0.036	0.917 ± 0.082	0.937 ± 0.046	0.976 ± 0.052
UniProt Q8IZ81|D6RBS5	1.01 ± 0.11	0.966 ± 0.089	0.958 ± 0.094	0.916 ± 0.12	0.967 ± 0.045	0.958 ± 0.057
UniProt Q8N6N3|Q8N6N3-2	0.865 ± 0.1	0.81 ± 0.041	0.869 ± 0.13	0.822 ± 0.051	0.779 ± 0.12	0.817 ± 0.063
FADD (UniProt Q13158)	1.1 ± 0.14	1.05 ± 0.05	1.06 ± 0.11	1.05 ± 0.046	1.06 ± 0.13	0.969 ± 0.11
CEP135 (UniProt Q66GS9)	0.983 ± 0.041	0.966 ± 0.026	0.964 ± 0.038	0.956 ± 0.036	0.972 ± 0.029	0.989 ± 0.047
UniProt Q15906|Q15906-2	1.13 ± 0.12	1.13 ± 0.092	1.22 ± 0.12	1.27 ± 0.23	1.24 ± 0.12	1.26 ± 0.13
UniProt Q13057|Q13057-2	1.01 ± 0.061	1.02 ± 0.072	1.02 ± 0.086	0.962 ± 0.094	1.04 ± 0.095	1.02 ± 0.075
UniProt Q5T200|Q5T200-2	1.04 ± 0.057	1.1 ± 0.056	1.15 ± 0.077	1.22 ± 0.094	1.21 ± 0.086	1.29 ± 0.093

Target	NP40-soluble protein abundance (concentration: 1mM)	NP40-soluble protein abundance (concentration: 2mM)	NP40-soluble protein abundance (concentration: 4mM)	NP40-soluble protein abundance (concentration: 6mM)	NP40-soluble protein abundance (concentration: 8mM)	NP40-soluble protein abundance (concentration: 10mM)
ZC3H12A (UniProt Q5D1E8)	0.982 ± 0.088	1.05 ± 0.089	0.988 ± 0.11	1.02 ± 0.085	1.02 ± 0.084	0.943 ± 0.11
UniProt Q8WU79|A0A087WV97|Q8WU79-2|Q8WU79-3	0.891 ± 0.067	0.924 ± 0.024	0.869 ± 0.011	0.975 ± 0.047	0.839 ± 0.017	0.872 ± 0.032
UniProt Q15036|Q15036-2	0.88 ± 0.17	0.835 ± 0.14	0.853 ± 0.15	0.808 ± 0.18	0.808 ± 0.12	0.849 ± 0.16
UniProt Q14155-1	1 ± 0.011	0.9849 ± 0.0056	0.97 ± 0.013	1.02 ± 0.05	0.976 ± 0.024	0.962 ± 0.034
UniProt Q13045|Q13045-2	1.01 ± 0.039	0.985 ± 0.042	0.974 ± 0.03	0.949 ± 0.058	0.976 ± 0.026	0.968 ± 0.051
UniProt Q8NCU8-2	0.876 ± 0.17	0.822 ± 0.086	0.826 ± 0.14	0.769 ± 0.068	0.883 ± 0.12	0.752 ± 0.038
UniProt Q16181|Q16181-2	0.891 ± 0.15	0.979 ± 0.023	0.9086 ± 0.0056	0.963 ± 0.076	0.957 ± 0.026	0.911 ± 0.046
NFX1 (UniProt Q12986)	1.07 ± 0.08	1.21 ± 0.042	1.34 ± 0.041	1.46 ± 0.046	1.62 ± 0.031	1.66 ± 0.11
UniProt Q13795|Q13795-3	0.95 ± 0.024	0.961 ± 0.015	0.932 ± 0.025	0.962 ± 0.046	0.9416 ± 0.0073	0.945 ± 0.039
UniProt Q16611|Q16611-2	1.01 ± 0.036	0.985 ± 0.023	1.02 ± 0.09	1.05 ± 0.045	0.997 ± 0.077	0.993 ± 0.087
AUH (UniProt Q13825)	0.96 ± 0.062	0.979 ± 0.049	0.967 ± 0.035	0.93 ± 0.082	0.96 ± 0.055	0.973 ± 0.036
NDUFAF2 (UniProt Q8N183)	0.927 ± 0.11	0.916 ± 0.046	0.934 ± 0.093	0.906 ± 0.046	0.959 ± 0.062	0.848 ± 0.12
UniProt Q13247|Q13247-3	1.84 ± 0.25	1.98 ± 0.19	2 ± 0.21	2.28 ± 0.23	2.17 ± 0.17	2.15 ± 0.25
UniProt Q7Z7K6|Q7Z7K6-3	1.08 ± 0.058	1.14 ± 0.19	1.33 ± 0.14	1.47 ± 0.24	1.56 ± 0.23	2.03 ± 0.28
GSPT2 (UniProt Q8IYD1)	1.035 ± 0.0061	1.023 ± 0.0095	1 ± 0.016	1.01 ± 0.02	0.991 ± 0.042	0.987 ± 0.037
UniProt Q8IUD2|X6RLX0	0.979 ± 0.037	0.985 ± 0.025	0.997 ± 0.025	1.01 ± 0.014	0.988 ± 0.027	0.997 ± 0.025
UniProt Q8N3X1|Q8N3X1-2	1.01 ± 0.026	1.11 ± 0.013	1.29 ± 0.042	1.57 ± 0.027	1.72 ± 0.08	1.9 ± 0.082
